# HT1080NT lethal – qHTS for induction of synthetic lethality in tumor cells producing 2HG: qHTS for the HT-1080-NT fibrosarcoma cell line; HT-1080-NT fibrosarcoma viability, CellTiter-Glo ATP luminescence, 48 h; 360,000 tested, 1.6% active; Potency, µM (titrated, usually from 46.1 µM), hits mostly cytotoxic;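 further: NT is the 2HG producing partner of a matched IDH1 knockdown line; nearly all actives have a fitted effect of over 55% in size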
#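 HT-1080-NT fibrosarcoma cells (2HG-overproducing), 750 cells/well in RPMI with 5% FBS, dosed after 2 h and incubated 48 h at 37C. CellTiter-Glo luminescence normalized to DMSO and no-cell wells; concentration-response curves fitted and classed.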
# KB-3-1 cytotox – qHTS assay for MDR1-selective chemotherapeutics: Primary screen using the parental adenocarcinoma cell KB-3-1 | KB-3-1 viability, CellTiter-Glo ATP luminescence, 72 h | Potency, µM (series often up to 46.1 µM), most hits filed as cytotoxic | 400,000 tested, 1.4% active; further: nearly all actives have a fitted effect of over 60% in size
#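 72 h, 37 °C compound treatment of KB-3-1 parental cells; CellTiter-Glo added, 10 min, luminescence read. Data corrected against DMSO-only plates and normalized before curve fitting.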
# HT1080 IDH1KD tx – qHTS for induction of synthetic lethality in tumor cells producing 2HG: qHTS for the HT-1080-IDH1KD cell line. AID 686971, 2013. Potency, µM (highest dose often 46.1 µM), hits mostly cytotoxic. HT-1080 IDH1 knockdown viability, ATP luminescence, 48 h. 360,000 tested, 2% active
#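 Knockdown cells (IDH1KD HT-1080) received compounds 2 h after plating at 750 cells/well and were kept 48 h at 37 °C in 5% FBS RPMI. A CellTiter-Glo luminescence read gave % activity for curve fitting.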
# SW480 rereplic – A quantitative high throughput screen for small molecules that induce DNA re-replication in SW480 colon adenocarcinoma cells | SW480 DNA re-replication, Hoechst DNA content imaging, 48 h | Potency, µM (highest dose often 46.1 µM), usual class: activators | 340,000 tested, 1.8% active | AID 624297, 2012; further: nearly all actives have a fitted effect of over 55% in size
#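 Image-based DNA-content assay: after two days of treatment, nuclei were labelled with the DNA dye Hoechst and imaged, and hits were compounds raising the count of nuclei showing high fluorescence intensity.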
# KB-V1 cytotox – qHTS assay for MDR1-selective chemotherapeutics: Primary screen using the drug-selected MDR subline cells KB-V1. AID 1347076, 2019. 400,000 tested, 3.4% active. KB-V1 MDR cells viability, CellTiter-Glo, 72 h. Potency, µM (highest dose often 46.1 µM), actives largely listed as cytotoxic; further: nearly all actives have a fitted effect of over 60% in size
#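 qHTS viability screen in drug-selected KB-V1 MDR cells: 72 h compound treatment at 37 degrees C, ATP luminescence end point.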
# MCF10A rereplic – A quantitative high throughput screen for small molecules that induce DNA re-replication in MCF 10a normal breast cells | MCF 10A DNA re-replication, Hoechst nuclear intensity, 48 h | Potency, µM (doses to about 46.1 µM), most hits filed as activators | 350,000 tested, 2.9% active | AID 624296, 2012; further: nearly all actives have a fitted effect of over 50% in size
# A number is an active result; - = inactive; ? = inconclusive; . = no result given; [ ] = remark or other dose. A selection: hits, their analogues and other compounds. The true share with any hit is near 8%. The call rests on the fitted dose curve; in most records, active means well fitted curve in the direction sought with a large enough effect; inconclusive means small, poorly fitted or top-dose-only effect, or another doubt; inactive means no such curve, though single readings can be large; an effect the other way counts as inactive or inconclusive.
SMILES,HT1080NT lethal,KB-3-1 cytotox,HT1080 IDH1KD tx,SW480 rereplic,KB-V1 cytotox,MCF10A rereplic
CCC(Oc1ccccc1)C(=O)Nc1ccccc1C(=O)N1CCCCC1 (stereo unspecified),-,-,-,-,12µM,-
COC(=O)c1cccc(N2C(=O)c3ccccc3S2(=O)=O)c1,-,-,-,-,-,-
COCCNC(=S)N1CCN(c2nc3ccccc3s2)CC1,-,-,-,-,-,-
Clc1cccc(OCCN2CCNCC2)c1,-,-,-,18µM,-,-
CCOc1cc(CNCCSc2nnnn2C)cc(Br)c1OCc1ccc(F)cc1,23.1µM,?,-,?,18.4µM,-
CCC(C)N(C(=O)c1csnn1)C(C(=O)NCc1ccc(F)cc1)c1ccccc1 (stereo unspecified),-,-,-,-,-,-
COCCNC(=O)C1(C)CCCN(C(=O)c2ccc3ccccc3c2)C1 (stereo unspecified),?,-,-,.,-,.
N#CC1CN(Cc2ccccc2)CN(Cc2ccccc2)C1,-,-,-,?,-,15µM
Cc1nn(C)c(C)c1NS(=O)(=O)c1ccc(Cl)s1,-,-,-,-,-,?
Cc1nc2ncnn2c(C)c1CCC(=O)N1CCN(Cc2ccccc2)CC1,-,-,-,-,-,-
CC1(C)C(=O)N(c2ccccc2)C1c1ccccc1O (stereo unspecified),?,?,?,?,-,7.31µM
Cc1ccc(NC(=O)N2CCC(NC(=O)c3ccccc3C)CC2)cc1,-,-,-,-,-,-
Cn1cccc1Cc1nnc(SCC(=O)Nc2ccc(F)cc2)n1-c1ccc(F)cc1,-,-,-,-,-,-
COC(=O)C1=CN(Cc2ccc(F)cc2)C=C(C(=O)OC)C1c1cc(OC)c(OC)c(OC)c1,-,-,-,-,-,-
CCN1CCN(c2ccc(S(=O)(=O)N3CCCCC3)cc2NC(=O)COc2ccc(Cl)c(C)c2)CC1,-,-,-,16µM,-,-
CC1(C)CC2(CCCN(C(=S)Nc3ccccc3)C2)CCO1 (stereo unspecified),-,-,-,-,-,-
CC1=Nc2ccccc2N=C(NC(=O)CSc2nnnn2-c2ccccc2)C1c1ccccc1 (stereo unspecified),-,-,-[9.24 µM],-,13µM,-
Cc1ccccc1N=C(c1ccccc1)C1C(=O)c2ccccc2C1=O,?,?,?,.,21µM,.
O=c1[nH]c(N/N=C/c2ccccc2Br)nnc1-c1ccccc1,-,-,-,.,-,?
Cc1cc(=O)[nH]c(NN)n1,-,-,-,?,-,-
COc1ccc(OC)c(N=c2oc3cc(O)ccc3cc2C(N)=O)c1,-,?,-,18µM,?,16µM
CCOC(=O)c1sc(NC(=O)c2cc(-c3ccccc3C)nc3ccccc23)c(C#N)c1C,?,8.2µM,?,-,?,2.6µM
CC(C)C[C@@H](CN1CCC[C@@H]1CN1C(=O)C(=O)NC[C@@H]1Cc1ccc(O)cc1)N1C[C@H](Cc2ccc(O)cc2)N(CC2CCCCCC2)C(=O)C1=O,-,-,-,.,-,.
Cc1cc(C)c(C#N)c(SCC(=O)C2CC2)n1,-,-,-,21µM,-,?
COc1ccc(Cn2c(SCc3ccc(C(=O)NC4CCCC4)cc3)nc3ccncc32)cc1,.,-,.,.,-,.
SMILES,HT1080NT lethal,KB-3-1 cytotox,HT1080 IDH1KD tx,SW480 rereplic,KB-V1 cytotox,MCF10A rereplic
c1ccc(Nc2nc(Nc3ccccc3)nc(N3CCNCC3)n2)cc1,23.1µM,-,?,?,?,-
CCc1ccc(S(=O)(=O)c2nnn3c2nc(NC2CCCC2)c2sccc23)cc1,.,-,.,.,-,.
Cc1cc(C)cc(N(C)S(=O)(=O)c2nnc(NC(=O)C(C)C)s2)c1,-,-,-,-,-,-
COc1ccc(-c2csc(C(O)(c3ccccc3)C(F)(F)F)n2)cn1 (stereo unspecified),23.1µM,-,-,.,-,.
CCOc1ccccc1N(CC(=O)NCCSc1ccccn1)S(=O)(=O)c1ccc(C)cc1,-,-,-,-,-,-
CC1(C)OC(c2ccccc2)=C/C(=C/C=C2C(=O)c3ccccc3C2=O)O1,-,-,-,-,-,-
O=C(O)c1cccc(-c2csc(C(O)(c3ccccc3)C(F)(F)F)n2)c1 (stereo unspecified),-,-,-,.,-,.
Cc1ccc(C(C(=O)NC2CCCCC2)N(C(=O)Cc2c[nH]c3ccccc23)c2ccccc2C)o1 (stereo unspecified),14.6µM,?,23.1µM,?,?,?
CCCCN(C=O)c1c(CC)nc2ccc(C(=O)Nc3cc(-c4ccccc4)ccc3OC)cn12,?,?,?,.,23.1µM,.
Clc1cccc(N/N=C(\Cc2nc3ccccc3[nH]2)c2ccccc2)c1,-,?,-,?,21µM,?
CCOc1ccc(N=C2NC(=O)S/C2=C\c2ccc(N(C)C)cc2)cc1,-,-,-,?,21µM,-
Cc1cc(C)n(-c2nc(NCCN(C)C)c3c4c(sc3n2)CCCC4)n1,20.6µM,-,20.6µM,?,?,?
CCOc1ccc(NS(=O)(=O)c2cc(NC(=O)CCC(=O)c3cccs3)ccc2Cl)cc1,-,-,?,-,-,-
CCN(C(=O)CN1CCc2ccccc21)c1c(N)n(Cc2ccccc2)c(=O)[nH]c1=O,-,-,-,-,-,-
O=C(O)c1cccc(COc2ccc3c(c2)CCC3)c1,-,-,-,-,-,-
Cn1c(COc2ccc(Cl)cc2Cl)nnc1SCC(=O)NCC1CCCO1 (stereo unspecified),-,-,-,-,-,-
Cc1ccc2c(c1)[C@H]1[C@H](CO2)[C@H](c2ccccc2)[C@]2(C)C(=O)Nc3ccc(Br)cc3C(=O)N12,-,-,?,?,-,-
O=C(CN1c2ccccc2Sc2ccccc21)NNC(=O)Nc1cccc(Cl)c1,18µM,?,12µM,?,-,23µM
COc1cccc(CC(=O)Nc2ccc3nc(N4CCC(C)CC4)cc(C)c3c2)c1,.,-,.,.,?,.
CC1CC(=O)N(C)c2ccc([N+](=O)[O-])cc2N1 (stereo unspecified),-,-,-,-,-,-
COc1ccc2nc(NC(=O)c3cc(C)oc3C)sc2c1,-,?,-,-,?,-
Cc1cc(C)n(-c2ccc(C(=O)N3CC(C)OC(C)C3)cc2)n1 (stereo unspecified),-,-,-,-,-,-
